Screening data: PubChem BioAssay, Sanford-Burnham Center for Chemical Genomics
Only some compounds are listed: those with a hit (about 4% of all), similar ones and a draw of the others.
TROY signal inh: blocks TROY-dependent signaling in reporter cells. Q293 LMP1-TROYcd NF-kB luciferase reporter, 4 h. inhibition, % at 10 µM. 360,000 compounds, 0.98% hits;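 active = compounds whose plate-normalised and pattern-corrected inhibition of the luciferase reporter signal at the single screening dose is 50% or more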
KKLEB tox: CF airway cell cytotoxicity counter-screen | KKLEB CF airway cells viability, ATPlite luminescence, overnight; hits give low values; cells stimulated with P. aeruginosa culture filtrate | activity change (cytotoxicity), % at 5 µM | 360,000 compounds, 0.36% hits | AID 602141;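 active = corrected activity change at or below -50% at 5 µM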
TWEAK Fn14 block: blocks TWEAK-Fn14 interaction in a reporter cell assay. AID 1159606. inhibition, % at 10 µM. 360,000 compounds, 2% hits. TWEAK-stimulated Fn14 reporter cells, luciferase luminescence, 8 h; in the data active = inhibition above about 50%
CF NFkB block: cystic fibrosis NF-kB activation inhibition. AID 588850. inhibition, % at 5 µM. 360,000 compounds, 0.86% hits. KKLEB NF-kB-GFP reporter, PAF-induced, GFP fluorescence overnight;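 active = at least 50% inhibition at 5 µM, scaled per plate between neutral and stimulator controls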;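 also: PAF is a Pseudomonas aeruginosa culture filtrate used as stimulus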
HIF-2a block: blocks HIF-2a reporter activity | 786-0 RCC cells HIF-2a reporter, luciferase luminescence, overnight | inhibition, % at 18.8 µM | 360,000 compounds, 0.72% hits;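 active = inhibition of the luminescence signal of 40% or more relative to plate controls, in a single-dose primary screen at 18.75 µM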
Peg3 prom inh: inhibitors of Peg3 promoter; inhibition, % at 20 µM; AID 588405; HeLa PEG-Prom luciferase reporter, luminescence, overnight; 360,000 compounds, 1.7% hits;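 active = inhibition of at least 50% at 20 µM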
Large screens that a line does not name were inactive.

CCCCCCCCCCn1c2c(c(=N)c3c1CCC3)CCC2	TROY signal inh 57, KKLEB tox -64, TWEAK Fn14 block 72, CF NFkB block 59, HIF-2a block 64, Peg3 prom inh 98
Cc1ccc(C(=O)N2CC(C)CC(C)C2)cc1NC1=NC2CS(=O)(=O)CC2S1 (stereo not given)	none
O=c1cc(Cl)[nH]n(-c2ccccc2)c1=O	none
O=C(c1ccc(Cl)s1)N1CCCC(N2CCN(c3ccc(F)cc3)CC2)C1 (stereo not given)	none
CC(C)(C)OC(=O)N/N=C\c1ccc([N+](=O)[O-])s1	TROY signal inh 66, TWEAK Fn14 block 91
CCOC(=O)N/N=C\c1ccc([N+](=O)[O-])s1	none
COc1ccc(OC)c(-n2c(-c3cccc(S(=O)(=O)N(C)C)c3)n[nH]c2=S)c1	none
CC(C(=O)N1CCCCC1)N(C)CC(=O)Nc1ccc(F)c(F)c1F (stereo not given)	none
COc1ccc(C(C(=O)NC2CCCCC2)N(Cc2ccco2)C(=O)c2snc(C(N)=O)c2N)cc1 (stereo not given)	Peg3 prom inh 58
CC(C)c1ccc(N=Cc2c(O)c3ccccc3oc2=O)cc1	TROY signal inh 69, TWEAK Fn14 block 82
COc1ccc(-c2csc(NC(=O)CS(=O)(=O)c3ccccc3)n2)cc1OC	none
NC(=O)CCN(C(=O)c1cccc(S(=O)(=O)N2CCc3ccccc32)c1)c1ccccc1	none
COc1ccc(N2CCN(c3ncnc4c3cnn4-c3ccc(C)cc3C)CC2)cc1	TWEAK Fn14 block 68
C[n+]1c(/C=C/c2ccc3c(c2)OCO3)ccc2ccccc21	TROY signal inh 81, TWEAK Fn14 block 82
O=C(Nc1ccc(CN2CCOCC2)cc1)c1ccc(-c2cccc(Cl)c2)o1	TWEAK Fn14 block 57
O=C(CSc1n[nH]c(-c2ccccn2)n1)Nc1ccc(F)cc1	none
CCCCc1c(O)c2ccccc2[nH]c1=O	none
Cc1ccc(S(N)(=O)=O)cc1	none
Cc1ccc2c(c1)C1CN(C)CCC1N2C(=O)COc1ccc(N(C)C(=O)c2ccccc2)cc1 (stereo not given)	none
CCCOc1ccccc1N/C(N)=N/c1nc(C)cc(C)n1	none
N#Cc1cc2cc3c(cc2nc1SCC(=O)N1CCOCC1)OCCO3	TROY signal inh 76, TWEAK Fn14 block 97
CCOC(=O)c1nn(-c2ccc(F)cc2)c(=O)cc1OCC(=O)N1CCN(c2ccccc2)CC1	none
O=C(Cc1ccccn1)Nc1ccccc1	TWEAK Fn14 block 109.8
O=C(NCc1ccccc1)c1cccc(COc2ccc3c(c2)CCC3)c1	none
Cc1cccc(C)c1NS(=O)(=O)c1ccc(F)cc1	none
Cc1ccc(OCC(=O)NCCCNC(=O)c2ccccn2)cc1	none
CC(=O)c1ccc2c(c1)OCCOCCOCCOCCOCCO2	TWEAK Fn14 block 87
CC(CC1C(C#N)=C(N)SC(N)=C1C#N)c1ccccc1 (stereo not given)	TROY signal inh 50
Cc1ccc(S(=O)(=O)c2cn(C)c3cc(N4CCN(C)CC4)c(F)cc3c2=O)c(C)c1	Peg3 prom inh 76
Cc1ccc(C2Nc3ccccc3NC3=C2C(=O)OC(C)C3)cc1 (stereo not given)	TROY signal inh 63.7
Cc1cccc(CSCCNC(=S)Nc2ccccc2)c1	none
Cc1c(/C(O)=C2\C(=O)C(=O)N(CCCN(C)C)C2c2cccs2)cnn1-c1ccccc1 (stereo not given)	TROY signal inh 66, TWEAK Fn14 block 59
O=C(Nc1ccc(CN2CCOCC2)cc1)c1ccc(-c2cc(Cl)ccc2Cl)o1	TROY signal inh 51, TWEAK Fn14 block 76
O=C(CCCCn1c(=O)[nH]c2ccccc2c1=O)N1CCN(c2cccc(C(F)(F)F)c2)CC1	none
CCN1Cc2c(/C=C/c3ccccc3)nc3ccc(OC)cc3c2N(c2cccc(Cl)c2)C1	Peg3 prom inh 101
COc1ccccc1-c1nc(C(=O)NCC2CCCO2)cc2c1[nH]c1ccccc12 (stereo not given)	none
CC1CCCN(C2=NC(=O)/C(=C/c3cn(-c4ccccc4)nc3-c3cccc(S(=O)(=O)N(C)C)c3)S2)C1 (stereo not given)	none
CCC(C)NC(=O)c1ccc2c(Cl)c3c(nc2c1)CCC3 (stereo not given)	none
